In PubChem BioAssay (EPA / NIEHS) one finds outcome and AC50 data, which are given here for seven compounds.

A short description of assay [1]: CCTE_Shafer_MEA_acute_per_network_burst_spike_number_std: CCTE's Neural Acute Assay for Standard Deviation of Number of Spikes in a Network Burst, Shafer Lab (AID 2284020).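 Also: fitted for decrease in spike-number SD versus DMSO so actives lower it.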 A digest of the protocol: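 Acute MEA exposure, rat cortical neurons, 0.03-40 uM. Per-well % change versus own baseline; DMSO as negative control.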
Assay [2] is described as follows: CCTE_Shafer_MEA_acute_per_network_burst_electrodes_number_mean: CCTE's Neural Acute Assay for Mean Number of Electrodes in a Network Burst, Shafer Lab (AID 2284021).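 Also: curves fitted for decreases only so hits reduce electrodes per burst.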 A digest of the protocol: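 Rat primary cortical neurons on 48-well MEAs, DIV 13 or 15, were treated at 0.03-40 uM. Spikes were detected at 8x rms noise and recorded at 37 C. The mean electrodes per network burst in a 40 min exposure recording was expressed as percent change from a 40 min baseline.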

Assay [3] is described as follows: CCTE_Shafer_MEA_acute_network_burst_percentage: CCTE's Neural Acute Assay for Percentage of Network Bursts, Shafer Lab (AID 2284022).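 Also: curves fitted for loss so actives lower network burst percentage.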 A digest of the protocol: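 Rat primary cortical neuron networks on 48-well MEA plates, DIV 13 or 15, treated acutely with compound (0.03-40 uM, at least three wells). Percent of spikes within network bursts compared between 40-min recordings before and during exposure at 37 C, expressed as percent change.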

A short description of assay [4]: CCTE_Shafer_MEA_acute_cross_correlation_area: CCTE's Neural Acute Assay for Area of Cross Correlation, Shafer Lab (AID 2284024).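 Also: curves fitted for loss of cross-correlation area so actives lower synchrony.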 A digest of the protocol: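 Rat primary cortical neurons on 48-well MEA, DIV 13 or 15; compounds 0.03-40 uM. Baseline and post-exposure 40 min recordings at 37 C; percent change in area under pooled inter-electrode cross-correlation near zero lag, relative to DMSO.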

Assay [5] in a line: CCTE_Shafer_MEA_acute_cross_correlation_HWHM: CCTE's Neural Acute Assay for Cross Correlation at Half Width at Half Maximum, Shafer Lab (AID 2284026).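 Also: hits are a decrease in cross-correlogram half width relative to DMSO.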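 As to outcome: spontaneous network firing of rat primary cortical neurons on multiwell microelectrode arrays.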 A digest of the protocol: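 Rat primary cortical neurons on 48-well MEA plates; 40-min baseline and 40-min post-exposure recordings at 37 C on DIV 13 or 15, compounds 0.03-40 uM. Spikes detected at 8x rms noise; percent change in cross-correlogram HWHM per well vs baseline.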

The nature of assay [6]: CCTE_Shafer_MEA_acute_synchrony_index: CCTE's Neural Acute Assay for Synchrony, Shafer Lab (AID 2284027).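 Also: network synchrony index of spontaneous spiking in primary rat cortical neurons on MEAs; fitted for loss of signal so actives lower synchrony relative to DMSO.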 A digest of the protocol: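 Plates equilibrated 20 min at 37 C, baseline recorded 40 min, compound (0.03-40 uM) added, then 40 min more recorded. Cells: primary rat cortical neurons, DIV 13 or 15. Per-well synchrony index change analysed in negative direction against DMSO.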

A short description of assay [7]: CCTE_Shafer_MEA_dev_per_burst_spike_percent: CCTE's Neural Network Formation Assay for Percent of Spikes in a Burst, Shafer Lab (AID 2284032).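 As to AC50: fitted as a decrease in burst spike percentage below DMSO baseline.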 A digest of the protocol: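 Value is trapezoidal AUC over recordings on days 5, 7, 9 and 12 of the well-mean fraction of spikes falling in single-electrode bursts; rat cortical cultures exposed continuously from plating, treatment renewed DIV 5 and 9, fitted downward against DMSO.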

Assay [8] in a line: CCTE_Shafer_MEA_dev_active_electrodes_number: CCTE's Neural Network Formation Assay for Number of Active Electrodes, Shafer Lab (AID 2284040; active = hit-call score of the fitted dose curve at least 0.9, where 1 is the maximum;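 as to AC50: potency for loss of active electrodes versus DMSO so lower counts are hits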). A digest of the protocol: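 Counts electrodes per well firing at least 5 spikes/min, recorded on days 5, 7, 9 and 12 in rat cortical cultures dosed continuously from plating (treatment refreshed DIV 5, 9). Value is the area under the curve over recordings, fitted downward relative to DMSO.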

Assay [9] is described as follows: CCTE_Shafer_MEA_dev_burst_rate: CCTE's Neural Network Formation Assay for Burst Rate, Shafer Lab (AID 2284042).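 As to AC50: potency for loss of burst rate below DMSO control.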 A digest of the protocol:
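Exposure ran continuously over 12 days of network development in rat cortical cultures, with compound refreshed during full media changes on DIV 5 and 9. Single-electrode bursts per recording time, well-mean over active electrodes, trapezoidal AUC across days 5–12, fitted downward relative to DMSO.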

The nature of assay [10]: CCTE_Shafer_MEA_dev_burst_duration_mean: CCTE's Neural Network Formation Assay for Mean Burst Duration, Shafer Lab (AID 2284045).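 As to AC50: curve fitted for loss meaning shorter burst duration than DMSO.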 A digest of the protocol: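 Network-formation assay in primary rat cortical neurons; treatment spans twelve days of development. Mean burst duration per well is integrated by trapezoidal AUC and fitted in the loss-of-signal direction against DMSO baseline.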

Assay [11] in a line: CCTE_Shafer_MEA_dev_interburst_interval_mean: CCTE's Neural Network Formation Assay for Mean Interburst Interval, Shafer Lab (AID 2284046).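 Also: well-mean interburst interval of bursting electrodes as AUC over four recording days; curve fitted for decrease in interburst interval relative to DMSO.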 A digest of the protocol:
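Primary rat cortical neurons on PEI-coated 48-well MEA plates (laminin added with cells at plating) (16 electrodes/well), exposed from plating day 0 with renewal at DIV 5 and 9. Mean inter-burst interval averaged over bursting electrodes, AUC across days 5, 7, 9, 12; DMSO baseline.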

Assay [12] can be described thus: CCTE_Shafer_MEA_dev_inter_network_spike_interval_mean: CCTE's Neural Network Formation Assay for Mean Inter-network Spike Interval, Shafer Lab (AID 2284047).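 As to AC50: potency for a decrease in mean inter-network spike interval below DMSO.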 A digest of the protocol: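 Mean time between consecutive network-spike peaks, recorded extracellularly (adaptive spike detection) on DIV 5, 7, 9 and 12, summarized as trapezoidal AUC. Rat cortical cultures on MEAs dosed continuously days 0–12, re-dosed at feeds; loss-of-signal fit relative to DMSO.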

Assay [13] in a line: CCTE_Shafer_MEA_dev_network_spike_number: CCTE's Neural Network Formation Assay for Number of Network Spikes, Shafer Lab (AID 2284048).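 Also: synchronized bursts across electrodes counted on days 5 7 9 12 and integrated as AUC.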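 As to AC50: fit as a loss of signal meaning fewer network spikes than DMSO.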 A digest of the protocol:
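Extracellular recordings from 16-electrode wells track network formation in rat cortical cultures under continuous treatment from plating. The endpoint is network spike number, expressed as AUC across DIV 5–12 relative to DMSO vehicle.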

Assay [14] in a line: CCTE_Shafer_MEA_dev_network_spike_duration_std: CCTE's Neural Network Formation Assay for Standard Deviation of Network Spike Duration, Shafer Lab (AID 2284052).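 Also: hits are decreases in network spike duration SD versus DMSO vehicle.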 A digest of the protocol: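 Network spike duration variability was collapsed across recordings on days 5, 7, 9 and 12 by trapezoidal area-under-curve and fitted downward against DMSO. Cultures were rat cortical neurons on PEI-coated MEA plates, dosed continuously from plating, refed with compound DIV 5/9.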

Assay [15] deals with DIO2 (gene 1734). Briefly: CCTE_GLTED_hDIO2: CCTE's human Deiodinase 2 (DIO2) Inhibition Assay, Great Lakes Toxicology and Ecology Division (GLTED) Lab (AID 2284050; active = hit-call score of the fitted dose curve at least 0.9, where 1 is the maximum). A digest of the protocol:
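Inhibition is judged by reduced iodide release: uninhibited human DIO2 frees iodide from substrate over 3 h, measured afterward by Sandell-Kolthoff colorimetry. Iodinated chemicals or nitrite, iron and thiocyanate may interfere.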

The nature of assay [16]: CCTE_Deisenroth_AIME_384WELL_CTox_Active: Cytotoxicity Assessment (CTOX) in CCTE's 384-well Estrogen Receptor Transactivation Assay with AIME metabolic competence (metabolism positive), Deisenroth Lab (AID 2284037; active = hit-call score of the fitted dose curve at least 0.9, where 1 is the maximum;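 also: chemicals first conditioned 2 h by alginate-bound induced rat liver S9 before cells; activity means signal loss indicating cell death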). A digest of the protocol: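 VM7Luc4E2 breast cells received medium pre-incubated 2 h with chemical over alginate microspheres holding induced male Sprague Dawley rat liver S9; viability read 24 h later by protease-substrate fluorescence. Loss of signal, bidirectional fit, 0.002–200 uM.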

A short description of assay [17]: CCTE_Deisenroth_AIME_384WELL_CTox_Inactive: Cytotoxicity Assessment (CTOX) in CCTE's 384-well Estrogen Receptor Transactivation Assay without AIME metabolic competence (metabolism negative), Deisenroth Lab (AID 2284039; active = hit-call score of the fitted dose curve at least 0.9, where 1 is the maximum;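 also: cell viability via live-cell protease substrate cleaved to fluorescent probe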). A digest of the protocol: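 Fluorescent protease-substrate viability readout after 24 h exposure of VM7Luc4E2 cells to conditioned medium. Chemicals (0.002–200 uM) first sat 2 h over alginate-water beads, no S9. Data fitted bidirectionally, loss of signal meaning viability loss.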

“And” between values parts separate entries of the source, which are not always exact repeats. Identical values can stand only once. Inconclusive results are not listed. Some structures have more than one record in an assay (separate samples or runs), and their calls can disagree. The source made the active and inactive calls. The calls were made as follows, unless noted: active = hit-call score of the fitted dose curve at least 0.9, where 1 is the maximum; inactive = score below 0.9.

One may read the AC50 as the concentration giving half of the maximal activity seen. In the case of `C[N+]1(C)CCCCC1`, the outcome in [1], in [2], in [3], in [4], in assay [5] and in assay [6] was inactive. The call in assay [7], in assay [9], in [10], in assay [11], in assay [12] and in assay [13] was inactive. Also, in [14], the compound was classed as inactive. Further, in assay [8], the concentration at half-maximal activity (AC50) was 15 µM (active).
Consider `CCc1cnc(C2=NC(C)(C(C)C)C(=O)N2)c(C(=O)O)c1` (configuration not stated), for which the outcome in [1], in [2], in assay [3], in [4], in [5] and in assay [6] was inactive.
On to `CC[C@H](C)[C@H]1O[C@]2(C=C[C@@H]1C)C[C@@H]1C[C@@H](C/C=C(\C)[C@@H](O[C@H]3C[C@H](OC)[C@@H](O[C@H]4C[C@H](OC)[C@@H](NC)[C@H](C)O4)[C@H](C)O3)[C@@H](C)/C=C/C=C3\CO[C@@H]4[C@H](O)C(C)=C[C@@H](C(=O)O1)[C@]34O)O2`, for which the concentration at half-maximal activity (AC50) was 23.7 nM (active) and 1.5 µM (active) in assay [1]; 615 nM (active) and 8.88 µM (active) in assay [2]; 43 nM (active) and 1.55 µM (active) in assay [3]; 0.00626 µM (active) in [4]; 25.5 nM (active) and 47.5 nM (active) in assay [5]; 37.6 nM (active) and 751 nM (active) in [6]. Moreover, the AC50 was 88.8 nM (active) and 3.52 nM (active) in assay [7]; 55 nM (active) and 4.37 nM (active) in assay [8]; 21.3 nM (active) and 3.47 nM (active) in assay [9]; 20.1 nM (active) and 1.89 nM (active) in assay [10]; 220 nM (active) and 2.96 nM (active) in assay [11]; 0.16 µM (active) in assay [12]. For the same compound, the AC50 in assay [13] is 47.4 nM (active) and 4.79 nM (active); in assay [15], 31.3 µM (active); in assay [14], 5.01 nM (active) and 3.04 nM (active). Besides, the call in [4] and in assay [12] was inactive.
Take `CCOP(=S)(OCC)Oc1ccc2c(C)c(Cl)c(=O)oc2c1`: the half-maximal activity concentration (AC50) in [1] is 4.38 µM (active); in assay [2], 4.12 µM (active); in assay [3], 27.2 µM (active); in assay [5] it was 2.38 µM (active); in assay [6] it was 6.95 µM (active); in assay [7], 50 µM (active). For the same compound, the AC50 in assay [8] is 65.8 µM (active). In addition, the compound was classed as inactive in assay [4], in assay [16], in assay [17], in [9], in [10] and in [11]. In addition, the compound was called inactive in assay [12], in assay [13] and in assay [14].
Turning to `Cc1ccn2nc(S(=O)(=O)Nc3c(F)cccc3F)nc2n1`, the compound was classed as inactive in assay [1], in [2], in assay [3], in assay [4], in assay [5] and in assay [6].
With `C#CCC1=C(C)C(OC(=O)C2C(C=C(C)C)C2(C)C)CC1=O` (configuration not stated), the half-maximal activity concentration (AC50) in assay [1] was 19.9 µM (active); in assay [2] it was 5.78 µM (active); in assay [3], 14.6 µM (active); in assay [6] it was 17.8 µM (active); in assay [7] it was 9.95 µM (active); in assay [17] it was 144 µM (active). Moreover, the AC50 in [12] was 9.95 µM (active); in [15], 42.4 µM (active). Further, the call in [4], in assay [5], in assay [16], in assay [8], in assay [9] and in [10] was inactive. For the same compound, the compound was classed as inactive in [11], in assay [13] and in assay [14].
Take `COP(=O)(OC)C(O)C(Cl)(Cl)Cl` (configuration not stated): the outcome in assay [1], in assay [2], in assay [3], in assay [4], in [6] and in [7] was inactive. For the same compound, the compound was classed as inactive in [9], in [10], in [11], in [12], in [13] and in [14]. For the same compound, the AC50 in [5] is 15 µM (active); in assay [7] it was 50 µM (active); in assay [8], 11.6 µM (active); in assay [13], 2.98 µM (active).
